{"source": "paper PMC7819943", "about": "“Rice protein-binding microarrays: a tool to detect cis-acting elements near promoter regions in rice”", "note": "In all, about 39,000 sequences were measured (“fluorescence intensity (a.u.)”: median about 4,300, highest 2% from about 39,000 on). The full list was thinned out, with the highest values kept by preference."}
{"biological_target": "T1, OsSMF1 (Oryza sativa, UniProt Q6ZLB0 1-436)", "T1 sequence": "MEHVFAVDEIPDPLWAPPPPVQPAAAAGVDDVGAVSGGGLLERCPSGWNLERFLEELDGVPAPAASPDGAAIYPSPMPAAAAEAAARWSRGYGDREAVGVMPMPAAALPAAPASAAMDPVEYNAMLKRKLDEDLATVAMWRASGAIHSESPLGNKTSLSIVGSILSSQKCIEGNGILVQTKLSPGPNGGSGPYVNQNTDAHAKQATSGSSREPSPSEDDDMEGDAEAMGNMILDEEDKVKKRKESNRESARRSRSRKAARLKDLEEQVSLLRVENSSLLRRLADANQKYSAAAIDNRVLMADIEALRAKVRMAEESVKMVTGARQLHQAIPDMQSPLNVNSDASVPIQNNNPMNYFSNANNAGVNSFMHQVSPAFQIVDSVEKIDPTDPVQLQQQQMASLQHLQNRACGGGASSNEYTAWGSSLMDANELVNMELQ", "test": "protein-binding microarray (RPBM); PBS, 2% BSA, 51.3 ng/ul salmon testes DNA, 50 uM zinc acetate, 200 nM TF, 25 C, 1 h; high values mean tight binding", "details": "protein: recombinant; tags: N-terminal polyhistidine and DsRed monomer fusion (pET32a); chain copies: 2; label: CyDye5-dUTP incorporated in the synthesized complementary strand; 3' TTTTT single-stranded linker to array surface; dsDNA, one strand shown", "procedure,_shortened": "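Transcription factors were each fused at the N-terminus to a polyhistidine tag plus DsRed and expressed in E. coli BL21-CodonPlus before Ni–NTA purification. Binding to a double-stranded custom Agilent array was carried out with 200 nM protein at 25 °C for 1 h in PBS, 2% BSA, salmon testes DNA and 50 µM zinc acetate. The binding signal is per-feature fluorescence intensity, in arbitrary units, on an Axon 4000B scanner.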"}
{"sequence": "CGCCTTATCCTCCCGCCTTTTCACGTCCCGCCACGCCGACCGGAGTCACCTAGTGCAG", "binding signal": "4060 fluorescence intensity (a.u.)"}
{"sequence": "GAATTTATGGTTGAATACTTAACTTAAAATCCAAGGAACCCGGAGTCACCTAGTGCAG", "binding signal": "3220 fluorescence intensity (a.u.)"}
{"sequence": "TGCAACCACCACCACCACGTCCCAAACTCGCACGTTTCTCCGGAGTCACCTAGTGCAG", "binding signal": "4090 fluorescence intensity (a.u.)"}
{"sequence": "AGAGAGAGGGGAGAGGGGTGGAAGGGGAATATGGTAGCTGCGGAGTCACCTAGTGCAG", "binding signal": "3330 fluorescence intensity (a.u.)"}
{"sequence": "TGTGATGTGGGCATGCGTGTGCGCACGTGTTCTATTGGTGCGGAGTCACCTAGTGCAG", "binding signal": "17600 fluorescence intensity (a.u.)"}
{"sequence": "AAGGTTTGGAACATTCTGTTACCTATGAATACTGCACAGGCGGAGTCACCTAGTGCAG", "binding signal": "11700 fluorescence intensity (a.u.)"}
{"sequence": "CTGAATTTAGACACCTCAGCGCCACGTCAACTGGCGCTGACGGAGTCACCTAGTGCAG", "binding signal": "18400 fluorescence intensity (a.u.)"}
{"sequence": "CTAATTGAAATCACAAATGCTGAGTTGCTGACATGCACCACGGAGTCACCTAGTGCAG", "binding signal": "4570 fluorescence intensity (a.u.)"}
{"sequence": "TTGTCCGATGTGGCAGTTGAGTCAGCATGAGACCCACGTACGGAGTCACCTAGTGCAG", "binding signal": "14200 fluorescence intensity (a.u.)"}
{"sequence": "AATATTCTCTGTCTCGGTGTGGTGTCTCTCCTCTGACGGCCGGAGTCACCTAGTGCAG", "binding signal": "4810 fluorescence intensity (a.u.)"}
{"sequence": "TCTTCATGTAGTCAGCATACATCTGTCACAGCCACAGACACGGAGTCACCTAGTGCAG", "binding signal": "4480 fluorescence intensity (a.u.)"}
{"sequence": "GGGGATGGGGATTCGATGTGTCTATGCGTGGGCCCTGGTTCGGAGTCACCTAGTGCAG", "binding signal": "3860 fluorescence intensity (a.u.)"}
{"sequence": "CTCCAGGAGGGGTGGAGTTGGAGCTGGAGCTGTGACAAACCGGAGTCACCTAGTGCAG", "binding signal": "12800 fluorescence intensity (a.u.)"}
{"sequence": "TGCTATGCATACGACTCAGCTGTCCGACTCATGTATGAATCGGAGTCACCTAGTGCAG", "binding signal": "3720 fluorescence intensity (a.u.)"}
{"sequence": "TGACCAAAATTTGAAACTTTCAATACAATTATGAAACTTTCGGAGTCACCTAGTGCAG", "binding signal": "6370 fluorescence intensity (a.u.)"}
{"sequence": "TTTCTGTGACGGCCCGCGTAGCTTCGGAGGAAGCGACCACCGGAGTCACCTAGTGCAG", "binding signal": "47700 fluorescence intensity (a.u.)"}
{"sequence": "CATGTTCGTGCGCCGTCACTACAGGCACCTCGCTGTCAACCGGAGTCACCTAGTGCAG", "binding signal": "40100 fluorescence intensity (a.u.)"}
{"sequence": "CACCACACGAAGCAGCCACGAACGCAACGCGGGTGCGTCGCGGAGTCACCTAGTGCAG", "binding signal": "3140 fluorescence intensity (a.u.)"}
{"sequence": "CATGCGATACTACCCCAACGGCCTCGACGACGGCTGCGCCCGGAGTCACCTAGTGCAG", "binding signal": "26900 fluorescence intensity (a.u.)"}
{"sequence": "CATAATTAGCGGTTGATTACTGTAGCATCACTGTAACAAACGGAGTCACCTAGTGCAG", "binding signal": "3730 fluorescence intensity (a.u.)"}
{"sequence": "AATAGCTCTCTCCTCAGTCTCTCACGGCCTCATCACCACCCGGAGTCACCTAGTGCAG", "binding signal": "3170 fluorescence intensity (a.u.)"}
{"sequence": "GCGCCGCGGTGGAGGCGAGTGGGCGACACGTGGGAAGTGGCGGAGTCACCTAGTGCAG", "binding signal": "6610 fluorescence intensity (a.u.)"}
{"sequence": "GTGCCTCCGTAGCAATGCCACGTCAGCATATGGAGCGGGTCGGAGTCACCTAGTGCAG", "binding signal": "44600 fluorescence intensity (a.u.)"}
{"sequence": "TCCACCGTCTGCTACTGCTAGCGTGCTACTGTCTCGCTGACGGAGTCACCTAGTGCAG", "binding signal": "3350 fluorescence intensity (a.u.)"}
{"sequence": "TCTAGACAATCAAGCCGCTAGAAGTTTCATAGAGTGGTAGCGGAGTCACCTAGTGCAG", "binding signal": "7160 fluorescence intensity (a.u.)"}
{"sequence": "GAAGAATCGGCCCAACGACCAAGAGGGAGTCAAAATAGACCGGAGTCACCTAGTGCAG", "binding signal": "22600 fluorescence intensity (a.u.)"}
{"sequence": "CTTGCCGTCGACGCGAAGGAACCGCCACCCGACGTCAGCTCGGAGTCACCTAGTGCAG", "binding signal": "5610 fluorescence intensity (a.u.)"}
{"sequence": "CGCTCTGCCGTCCGGCTCTCCGCGCGATGCTACGTGGCCGCGGAGTCACCTAGTGCAG", "binding signal": "5480 fluorescence intensity (a.u.)"}
{"sequence": "CCGGCCCAACACCACTAACACGTTCAGCCCCAATCCCCAACGGAGTCACCTAGTGCAG", "binding signal": "42400 fluorescence intensity (a.u.)"}
{"sequence": "TCCCCACCCTCCTCCGCAAGCCACGCCTCTCCCCAAAGTTCGGAGTCACCTAGTGCAG", "binding signal": "65500 fluorescence intensity (a.u.)"}
{"sequence": "ATCCGGTTTTATCCGACGTGGCGGCTGAGTCGGCGCGGGACGGAGTCACCTAGTGCAG", "binding signal": "30700 fluorescence intensity (a.u.)"}
{"sequence": "TGAACCTCGAAGATGCAAATATGTAGTAGTACGTAGGTCCCGGAGTCACCTAGTGCAG", "binding signal": "3310 fluorescence intensity (a.u.)"}
{"sequence": "AGGGGCCACACCGACCCTCCACGTCATCGTCCACGTCACCCGGAGTCACCTAGTGCAG", "binding signal": "40900 fluorescence intensity (a.u.)"}
{"sequence": "CGTAGGCTCGTCGCGGCCACGTACGCCATCCCGAGCTCGGCGGAGTCACCTAGTGCAG", "binding signal": "6280 fluorescence intensity (a.u.)"}
{"sequence": "CTTACCATCTCCCCAAGCGGGAGAGTGGACGTCATAATTTCGGAGTCACCTAGTGCAG", "binding signal": "45700 fluorescence intensity (a.u.)"}
{"sequence": "TTGACAATGTGGTGCTACAGTAAATATTTGATAATGATGGCGGAGTCACCTAGTGCAG", "binding signal": "3330 fluorescence intensity (a.u.)"}
{"sequence": "TAAGGAGGGTGTTGGGAGGGTGGGAGCTTTGCTTGGGGTGCGGAGTCACCTAGTGCAG", "binding signal": "3950 fluorescence intensity (a.u.)"}
{"sequence": "TATGAGGGTATCAGGGTCGTTGAGGTCTCTCCTCCTACACCGGAGTCACCTAGTGCAG", "binding signal": "41000 fluorescence intensity (a.u.)"}
{"sequence": "GATGCACCACTGCTGCGTCGCACGTTCCACCCCATTCCACCGGAGTCACCTAGTGCAG", "binding signal": "3520 fluorescence intensity (a.u.)"}
{"sequence": "ATGGTGGAGAAGGTGACGATGACACGAGGTGATCTGGATCCGGAGTCACCTAGTGCAG", "binding signal": "3680 fluorescence intensity (a.u.)"}
{"sequence": "GCGAGCGGCCAACTGGGAAGGCGGTGGTGAGGACATCGTGCGGAGTCACCTAGTGCAG", "binding signal": "5400 fluorescence intensity (a.u.)"}
{"sequence": "CCGCGGCCACCTGGCCTACCTCGCCTCTCCCGTGGGCCCCCGGAGTCACCTAGTGCAG", "binding signal": "3240 fluorescence intensity (a.u.)"}
{"sequence": "AGCTGGCGGCTGGCGGGTGGTGGTGGTGGCTGGCGGCGGGCGGAGTCACCTAGTGCAG", "binding signal": "4500 fluorescence intensity (a.u.)"}
